From PubChem
FXN GAA850 act: FXN promoter activators, primary screen, cell-based, luciferase luminescence, HEK293 lucGAA850; AID 540364, 2011; HEK293 lucGAA850 FXN promoter luciferase reporter, 24 h; percent of 10 µM SAHA response; activation, % at 6 µM; actives 0.56% (n = 360,000);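 active = activation above the average of all compounds screened plus 3 SD, cutoff fixed separately per campaign, cut at about 7.5% in these data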
Statin myotox sup: suppressors of statin myotoxicity in C2C12 myotubes, primary screen, cell-based, single point, plate reader; C2C12 myotubes + simvastatin, ATP luminescence, 48 h; scaled: DMSO 0, geranylgeraniol control 100; rescue of ATP level, % at 7.49 µM; actives 0.78% (n = 330,000);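 active = mean ATP rescue above about 67%, or every replicate alone reaching that limit, limit read from the data, passing the limit was not always enough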;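 also: myotubes were challenged with 10 µM simvastatin during compound exposure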
esBAF inh: Bmi1 luciferase reporter increase in mESCs, primary screen, esBAF inhibitor project, mouse ES cells, Bmi1 luciferase knock-in, single point; actives 2% (n = 350,000); reporter increase, % at 12.5 µM; 24 h; 100% = twice the neutral-well signal; in the data active = activation above about 40%;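 also: a rise in the Bmi1 reporter signal indicates esBAF inhibition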
MITF act: activators of MITF-driven TRPM1 promoter reporter, primary screen, cell-based, SK-MEL-5, luciferase, single point. SK-MEL-5 TRPM1-promoter luciferase, 24 h; % of positive control, neutral wells = 0. activation, % at 12.5 µM. actives 0.75% (n = 300,000);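 active = mean activation of at least 80% with every replicate also reaching 80%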
Wnt act: Wnt/beta-catenin pathway activators, primary screen, cell-based, plate reader, single point. Wnt/beta-catenin reporter cell assay, activator. activation, % at 9.35 µM. AID 743398, 2014. actives 1.2% (n = 300,000); in the data active = activation above about 30%, passing the limit was not always enough
Of the large screens only hits and unclear results are named; the others gave an inactive call. Shown are actives, neighbours in structure and some others; about 3.3% of the full set was active somewhere.

Cc1cc(C)c(NC2=NCCCS2)c(C)c1	Statin myotox sup 82
c1ccc2oc(-c3ccc4c(c3)CNCc3cnnn3-4)cc2c1	esBAF inh 66 (no result: FXN GAA850 act, MITF act)
COc1cc(OC)cc(C(=O)NC(=S)N2C[C@H]3C[C@H](C2)c2cccc(=O)n2C3)c1	none
Cc1cc(C(=O)N=Nc2c(O)n(C)c3ccccc23)c(C)o1	MITF act 87 (no result: Wnt act)
CC(=O)O[C@@H]1/C=C/[C@](C)(O)C[C@@H](C)C/C=C/[C@H]2[C@@H]3O[C@]3(C)[C@@H](C)[C@H]3[C@H](Cc4ccccc4)NC(=O)[C@@]312	FXN GAA850 act 18 (no result: MITF act, Wnt act)
COC(=O)[C@H]1[C@H](CO)[C@H]2Cn3c(ccc(-c4ccccc4OC)c3=O)[C@@H]1N2Cc1ccccc1	none (no result: FXN GAA850 act, MITF act, Wnt act)
CCCC(=O)c1c(O)[nH]c(=O)[nH]c1=O	Statin myotox sup 97
Cn1c(=O)cc(OCCCC(=O)N2CCC3(CC2)OCCO3)c2ccccc21	none (no result: Statin myotox sup, esBAF inh, Wnt act)
COC(=O)[C@H]1[C@H](CO)[C@H]2Cn3c(ccc(C4=CCCC4)c3=O)[C@@H]1N2S(=O)(=O)c1cn(C)cn1	none (no result: FXN GAA850 act, MITF act, Wnt act)
COC(=O)[C@@H]1C[C@H]1[C@@H](NP(=O)(c1ccccc1)c1ccccc1)c1ccccc1	none
COc1cccc(OCc2cc(C(=O)N3C[C@H]4C[C@@H](C3)c3cccc(=O)n3C4)no2)c1	esBAF inh 73, MITF act 101
COc1ccc(C(C)=O)cc1Cc1c(O)[nH]c(=S)[nH]c1=O	Statin myotox sup 103
COC(=O)[C@@H]1[C@@H](CO)[C@@H]2Cn3c(cccc3=O)[C@@H]2N1CC1CC1	none (no result: FXN GAA850 act, MITF act, Wnt act)
COC(=O)[C@@H]1[C@@H](CO)[C@@H]2Cn3c(ccc(-c4ccncc4)c3=O)[C@H]1N2CCc1ccccc1	none (no result: FXN GAA850 act, MITF act, Wnt act)
CCC(=O)N1[C@@H]2Cn3c(ccc(C4=CCCC4)c3=O)[C@H]1[C@@H](C(=O)OC)[C@@H]2CO	none (no result: FXN GAA850 act, MITF act, Wnt act)
COC(=O)[C@@H]1[C@@H](CO)[C@@H]2Cn3c(ccc(-c4ccccc4)c3=O)[C@H]1N2C(=O)c1ccccc1F	none (no result: FXN GAA850 act, MITF act, Wnt act)
COc1ccc(S(=O)(=O)Cc2ccc(C(=O)N3CCC4(CC3)OCCO4)o2)cc1	Statin myotox sup 113
c1cc2c(cc1N1CCCCC1)CNCc1cnnn1-2	none (no result: FXN GAA850 act, MITF act)
COC(=O)C1=C(c2ccc(OC)c(OC)c2)C[C@@H]2CC[C@H]1N2C(=O)NCCOc1ccc(OC)cc1	Statin myotox sup 121
CN(CC1COc2ccccc2O1)c1nc(-c2cccnc2)nc2ccccc12 (stereo unspecified)	Statin myotox sup 108 (no result: Wnt act)
CCCN1[C@@H]2Cn3c(cccc3=O)[C@H]1[C@@H](C(=O)N(C)C)[C@@H]2CO	none (no result: FXN GAA850 act, MITF act, Wnt act)
CC(C)NC(=O)N1[C@@H]2Cn3c(ccc(-c4cccc(C(=O)N(C)C)c4)c3=O)[C@H]1[C@@H](C(=O)O)[C@@H]2CO	none (no result: FXN GAA850 act, MITF act, Wnt act)
COC(=O)[C@@H]1[C@@H](CO)[C@@H]2Cn3c(ccc(-c4ccc(OC)cc4)c3=O)[C@H]1N2C(=O)c1ccccc1F	none (no result: FXN GAA850 act, MITF act, Wnt act)
CN1C(=O)C(=Cc2ccc(N3CCOCC3)o2)C(=O)N(C)C1=O	none (no result: Statin myotox sup, esBAF inh)
COC(=O)[C@H]1[C@H](CO)[C@H]2Cn3c(ccc(-c4cccc(OC)c4)c3=O)[C@@H]1N2C(=O)c1ccccc1F	none (no result: FXN GAA850 act, MITF act, Wnt act)
Cn1cc(CCC(=O)N2CCC3(CC2)OCCO3)c2ccccc21	Statin myotox sup 112
CN1C(=O)C(=Cc2ccc(N3CCCCCC3)o2)C(=O)N(C)C1=S	esBAF inh 41 (no result: MITF act)
COC(=O)[C@H]1C[C@@H]1[C@H](NP(=O)(c1ccccc1)c1ccccc1)c1ccccc1	Statin myotox sup 111
O=C1NC(=S)NC(=O)C1=Cc1ccc(OCc2ccccc2)cc1	esBAF inh 44
CC=Cc1ccc2n(c1=O)C[C@H]1[C@H](CO)[C@@H](C(=O)OC)[C@@H]2N1CC1CCCCC1 (mixture of isomers)	none (no result: FXN GAA850 act, MITF act, Wnt act)
Cc1cccc(C)c1NC1=NCCCS1	none
CCOC(=O)C1=C(C)OC(N)=C(C(=O)OCC)[C@@]12C(=O)N(CC(N)=O)c1ccccc12	Statin myotox sup 98
O=C1Nc2ccccc2/C1=C/c1cnc[nH]1	Statin myotox sup 199
CC(=O)O[C@@H]1/C=C/[C@](C)(O)C[C@@H](C)C/C=C/[C@H]2[C@H](O)[C@@](C)(O)[C@@H](C)[C@H]3[C@H](Cc4ccccc4)NC(=O)[C@@]312	none (no result: MITF act, Wnt act)
